Source: PubChem BioAssay (several laboratories)
MazEF act = MazEF (E. coli) toxin RNase activation; FAM/BHQ RNA-DNA oligo cleavage fluorescence, 5 h; activation, % at 20 µM; 350,000 tested, 0.32% active; in the data active means activation above about 50%
Autofluor counter = flagged as autofluorescent in microsphere protease counterscreen; 360,000 tested, 3.1% active; fluorescence intensity (test concentration not listed); AID 624483; compound autofluorescence counterscreen, microsphere flow cytometry; stronger effect = higher value; in the data active means fluorescence intensity above about 16000; inconclusive means no clear call, values can overlap the other calls
Anthrax LF prot = anthrax lethal factor protease inhibition. P15917. multiplex microsphere protease cleavage assay, LF. inhibition, % at 10 µM. 360,000 tested, 0.12% active. AID 588501; further: plate controls were buffer without enzyme for full effect and enzyme alone for no effect
BoNT F protease = inhibitors of Botulinum neurotoxin F light chain protease | inhibition, % at 10 µM | Multiplex microsphere protease cleavage assay, flow cytometry | 360,000 tested, 0.22% active; in the data active means inhibition above about 35%, passing the limit was not always enough; inconclusive means no clear call, values can overlap the other calls; further: plate controls were buffer without enzyme for full effect and enzyme alone for no effect
BoNT-A LC inh2 = inhibitors of Botulinum neurotoxin A light chain protease; 360,000 tested, 0.17% active; multiplex microsphere protease substrate cleavage, flow cytometry; inhibition, % at 10 µM; further: plate controls were buffer without enzyme for full effect and enzyme alone for no effect
* marks the source's active call; other numbers are inactive results; ? = inconclusive; / = no result given; + = active, no number; ! = a repeat was not active. Only some compounds are listed: those with a hit (about 3.6% of all), similar ones and a draw of the others. Unless noted, no stated cut-off is given here; in the data, active means inhibition above about 30%; inconclusive means no clear call, values can overlap the other calls; inactive means below that.

SMILES	MazEF act	Autofluor counter	Anthrax LF prot	BoNT F protease	BoNT-A LC inh2
CC(=O)c1cccc(OCC(O)CN2CC=C(c3ccccc3)CC2)c1 (stereo not given)	-3.3	19622*	3.4	4.9	?
COc1ccc2nc(SCC(N)=O)[nH]c2c1	-4.2	22930*	-0.6	-1.9	?
CC1(C(=O)NS(=O)(=O)C2CC2)CCN(C(=O)c2ccccc2OC(F)(F)F)C1 (stereo not given)	/	3662	-4.3	-7.6	-0.1
Cc1nn(-c2ccccc2)c(C)c1C(=O)NCc1ccc(S(N)(=O)=O)cc1	8.7	5806	1.3	8.9	0.8
CC1=Nc2ccccc2/C1=C\c1nc(-c2ccc(F)cc2)oc1O	+	8406	12.1	1.2	13.7
O=C(Nc1ccccc1)C1CCN(S(=O)(=O)c2cccs2)CC1	-2.7	8563	4.7	-1.7	1.7
CC(C)C(NCc1c(Cl)cccc1Cl)C(=O)O (stereo not given)	2.4	21266*	-0.7	6.7	4.7
CC(CC(=O)O)CC(=O)Nc1ccccc1C(=O)O (stereo not given)	-2.1	22711*	3.3	-4.6	-0.4
Nc1nc(CN2CCN(Cc3ccccc3)CC2)nc(Nc2ccc3c(c2)OCCO3)n1	1.9	4413	-2.1	-7.4	0.8
COc1cccc(NC(=O)COC(=O)c2c3c(nc4ccccc24)CCC(C)C3)c1 (stereo not given)	-2.9	19387*	-0.4	0.5	4.2
O=C(N/N=C/c1c(O)ccc2ccccc12)c1ccc(CO)nc1	-170.2	3979	5.7	40.0*	15.3
O=C(Cc1csc(N2CCOCC2)n1)N/N=C/c1ccc(F)cc1	6.8	20712*	2.2	7.1	5.5
CCCCn1c(O)c(C(CC)=NCc2cccnc2)c(=O)[nH]c1=O	-4.7	22114*	0.4	0.6	0.5
COc1ccccc1Oc1ccc(N2CC(C(=O)OCC(=O)c3ccccc3)CC2=O)cc1 (stereo not given)	-3.6	5472	-5.4	-0.7	-0.2
Nc1c(C(=O)O)sc2nc3c(cc12)CCCC3	12.1	3851	?	10.3	1.6
CCCNS(=O)(=O)c1ccc(NC(=O)c2cccnc2)cc1	4.5	20443*	-0.3	1.2	0.5
CCN1CCN(Cc2c(C(=O)N/N=C(\C)c3ccc(Cl)cc3)nnn2-c2nonc2N)CC1	1.6	5804	-0.4	3.3	1.0
CCc1nc2ccc(C(=O)N3CCN(c4ccccc4)CC3)cn2c1N(CCC(C)C)CCN(C)C	/	4010	-0.1	0.0	0.5
Cn1c(=O)n(C)c2cc(/C=C3/NC(=O)N(Cc4ccccc4)C3=O)ccc21	17.5	20142*	-6.6	0.3	0.8
COc1cc2c(cc1OC)C(c1cccs1)N(C(=O)c1cccc(S(=O)(=O)N(C)C)c1)CC2 (stereo not given)	-13.9	/	/	/	/
CCOc1ccc(OCCCC(=O)O)cc1	4.3	20482*	-2.2	-0.8	0.4
Cc1nc(SCc2nc3ccc(Br)cc3[nH]2)c2oc3ccccc3c2n1	-48.5	3072	-7.0	-7.1	-0.1
CC(=O)c1cccc(CN2CCC(C(=O)Nc3ccc(-c4cccc(C)c4)cc3)CC2)c1	6.1	6256	-11.7	15.6	-2.8
COC(=O)C1=C(C)Nc2ncnn2C1c1ccccn1 (stereo not given)	2.6	21583*	0.8	1.5	1.9
CCCc1c(C(=O)N/N=C/c2ccoc2)nnn1-c1nonc1N	-3.8	2855	1.9	-5.3	0.0
SMILES	MazEF act	Autofluor counter	Anthrax LF prot	BoNT F protease	BoNT-A LC inh2
Cc1ccccc1CN1CC2=C(CCN(Cc3ccccc3)C2=O)N2CCN=C12	/	5577	-4.3	9.1	0.0
CSc1ccccc1C(=O)NC1CCCCC1	-0.2	22309*	-5.4	0.8	2.2
Clc1ccc2c(c1)C(c1cccs1)=NNC(c1cccnc1)=N2	-1.6	13327	1.8	31.8	18.8
CCOC(=O)c1c(NC(NC(=O)C(C)C)C(Cl)(Cl)Cl)sc2c1CCC2 (stereo not given)	-10.5	2881	-4.1	47.0*	4.1
O=C(CCCn1c(=O)c2sccc2n(CC(=O)OCc2ccccc2)c1=O)NCc1ccco1	-1.8	12519	-2.6	-11.7	-1.4
CC1CCN(CC(=O)NCc2ccccc2)CC1	5.0	22476*	0.1	-0.9	-0.2
COc1ccc(CCNc2nc(Cl)nc(NC(C)(C)CO)n2)cc1OC	-3.4	4070	-3.8	?	-1.1
O=C(Cn1cccc1)N1CCc2ccccc21	11.0	17880*	-3.9	-9.7	-4.5
Cc1sc2ncnc(N3CCC(C)CC3)c2c1C	-5.2	3352	1.0	-17.8	-0.2
c1ccc(Cn2nnc3c(N4CCc5ccccc5C4)ncnc32)cc1	-0.6	20729*	1.2	8.4	4.2
CC12CC(NC(=O)N1c1cccc(C(=O)Nc3ncn[nH]3)c1)c1ccccc1O2 (stereo not given)	59.3*	3858	0.7	10.8	0.7
CC(C)CN(CC(C)C)C(=O)C1C2c3ccccc3C(c3ccccc32)C1C(=O)O (stereo not given)	0.8	3309	1.0	-0.5	0.4
COc1ccc(-c2c(C(=O)c3ccc(Br)cc3)[nH]c(N)c2C(=O)c2ccccc2)cc1OC	/	6431	2.2	-10.1	-0.5
Cc1cc(/C=C2\C(=O)NC(=O)N(c3cccc(Br)c3)C2=O)c(C)n1C	229.9*	2594	0.0	-2.3	0.3
COc1cc(C(=O)Nc2ccc3c(c2)OCCO3)c(-n2cnnn2)cc1OC	-5.7	22353*	-2.0	-1.4	-0.1
O=C(Cc1ccc(NC(=O)C2CCN(C(=O)c3ccccc3)CC2)cc1)Nc1cccc(C(=O)N2CCCC2)c1	-0.3	3216	-1.5	0.6	0.1
CC(NC(=O)Nc1ccc2c(c1)OCO2)C1CCCO1 (stereo not given)	-1.4	23219*	-1.4	1.6	1.0
Cc1ccc(Oc2nsnc2N2CCOCC2)cc1	8.4	20142*	-0.8	-6.1	-1.0
C#CCOCCOCCOCCNc1nc(N2CCN(C(=O)[C@H]([C@@H](C)CC)n3cc([C@@H](N)Cc4ccc(O)cc4)nn3)CC2)nc(N2CCN(C(=O)[C@H]([C@@H](C)CC)n3cc([C@@H](N)Cc4ccc(O)cc4)nn3)CC2)n1	51.2*	4226	-1.2	-25.7	-0.8
COc1ccc(Cc2c(-c3ccccc3)nc3ccc(Br)cn23)c(C)c1	/	5928	21.1	-1.1	40.0*
COC(=O)c1ccccc1NC(=O)Cn1c(-c2nonc2N)nc2ccccc21	-0.2	20173*	-6.5	7.1	7.4
O=c1[nH]nnc2cc(Cl)ccc12	0.5	4091	-6.0	-12.3	-0.1
CCC(Sc1ncccc1C(=O)OC(C)C)C(=O)N1CCOCC1 (stereo not given)	7.8	22945*	-9.5	-1.5	?
CCOC(=O)c1[nH]c(C)c(C(=O)OCCN2C(=O)c3ccccc3C2=O)c1C	7.2	20341*	-8.3	-4.6	-2.0
Fc1cccc(CSc2ncnc3c2ncn3C2CCCCO2)c1 (stereo not given)	-7.5	4030	0.8	0.0	-0.1
Cc1nn(CC(=O)NNC(=S)Nc2ccccc2)c(C)c1[N+](=O)[O-]	-0.8	21125*	1.1	0.6	-0.9
CC(C)C[C@H](NC(=O)CCCn1nnc2ccccc2c1=O)C(=O)O	8.8	4309	-2.6	0.0	1.2
